According to PubChem BioAssay (EPA / NIEHS):
Results filed as inconclusive are left out. Activity calls are given as the source filed them. How the source made its calls, unless noted: active means hit-call score of the fitted dose curve at least 0.9, where 1 is the maximum; inactive means score below 0.9.

Key:
[1] = biological target: Nuclear respiratory factor 1 (Homo sapiens) (UniProt Q16656); assay: ATG_NRF1_CIS: Attagene CIS-FACTORIAL HepG2 Assay for human Nuclear Respiratory Factor 1 (NRF1) Orphan Gene (AID 2282987); conditions: HepG2 NRF1 cis-element reporter, Attagene multiplex; actives raise or lower the signal
In short: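 HepG2 cells transiently transfected with multiple reporter transcription units under cis-regulatory promoter control, so endogenous transcription-factor activity is read. After 24 h compound exposure, reporter mRNA quantified by RT-PCR, fluorescent labelling, HpaI digestion and capillary electrophoresis; bidirectional fitting versus DMSO.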

[2] = ATG_NFI_CIS: Attagene CIS-FACTORIAL HepG2 Assay for human Nuclear Factor I (NFI) (AID 2282989); conditions: HepG2 cis-regulatory reporter, NFI response element transcription; actives raise or lower the signal
In short: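 HepG2 cells transiently transfected with cis-element-driven multiplexed reporter transcription units, dosed for 24 h. Reporter mRNA quantified by RT-PCR, fluorescent labelling, HpaI digestion and capillary electrophoresis; bidirectional fit versus DMSO baseline.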

[3] = biological target: Myc proto-oncogene protein (Homo sapiens) (UniProt P01106); assay: ATG_Myc_CIS: Attagene CIS-FACTORIAL HepG2 Assay for human Myelocytomatosis (Myc) Proto-Oncogene Transcription Factor (AID 2282990); conditions: HepG2, Attagene cis-reporter transcription factor activity; actives raise or lower the signal
In short: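 Fluorescence intensity of reporter-specific cDNA fragments, separated by capillary electrophoresis, gives the signal. Transfected HepG2 cells carrying cis-promoter reporter constructs are incubated with compound for 24 h; DMSO serves as baseline.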

[4] = ATG_NF_kB_CIS: Attagene CIS-FACTORIAL HepG2 Assay for human Nuclear Factor Kappa B (NF-kB) (AID 2282991); conditions: HepG2 Attagene cis-factorial NF-kB reporter mRNA; actives raise or lower the signal
In short: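 HepG2 cells transiently transfected with multiplexed cis-element reporter units measuring endogenous transcription factor activity; reporter mRNA read 24 h after dosing by RT-PCR, fluorescent labelling, HpaI digestion and capillary electrophoresis. Bidirectional fit against DMSO baseline.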

[5] = ATG_NRF2_ARE_CIS: Attagene CIS-FACTORIAL HepG2 Assay for human Nuclear Factor Erythroid 2 Related Factor 2 (NFR2) response to Antioxidant Response Elements (ARE) (AID 2282992); conditions: HepG2 Attagene ARE/NRF2 reporter, transcription factor activity; actives raise or lower the signal;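 on AC50: reporter mRNA level measured by RT-PCR and capillary electrophoresis fluorescence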
In short: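 Cis-factorial assay: transfected HepG2 reporter library, 24 h dosing, mRNA readout via RT-PCR/CE; DMSO-referenced bidirectional analysis.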

[6] = ATG_Oct_MLP_CIS: Attagene CIS-FACTORIAL HepG2 Assay for human Octamer-Binding Transcription Factor (Oct) (AID 2282993); conditions: HepG2 Attagene cis-factorial Oct reporter, mRNA; actives raise or lower the signal
In short: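 HepG2 cells transiently transfected with cis-promoter-driven multiplexed reporter transcription units, dosed for 24 h. Reporter mRNA quantified by RT-PCR, fluorescent labelling, HpaI digestion and capillary electrophoresis; bidirectional fits versus DMSO baseline.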

[7] = biological target: Cellular tumor antigen p53 (Homo sapiens) (UniProt P04637); assay: ATG_p53_CIS: Attagene CIS-FACTORIAL HepG2 Assay for human p53 Transcription Factor (AID 2282994); conditions: HepG2 p53 cis-element reporter, Attagene mRNA; actives raise or lower the signal
In short: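 Using HepG2 hepatoma cells carrying cis-acting multiplexed reporters, mRNA induction is detected after a 24 h exposure. Gain- and loss-of-signal responses are fitted relative to DMSO-treated cells.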

[8] = biological target: human Peroxisome Proliferator-activated Receptor alpha (PPARa), PPARA (gene 5465) (UniProt Q07869); assay: ATG_PPARa_TRANS: Attagene TRANS-FACTORIAL HepG2 Assay for human Peroxisome Proliferator-activated Receptor alpha (PPARa) (AID 2283001; active means hit-call score of the fitted dose curve at least 0.9, where 1 is the maximum;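 on AC50: potency for gain of reporter signal over DMSO so agonist or activator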)
In short: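 HepG2 cells transiently transfected with multiplexed GAL4-UAS reporters driven by exogenous chimeric NR-Gal4 proteins; reporter mRNA measured after 24 h dosing. Read-out by RT-PCR, 6-FAM labelling, HpaI digestion and capillary electrophoresis; gain of signal versus DMSO.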

[9] = biological target: Peroxisome proliferator-activated receptor gamma (Homo sapiens) (UniProt P37231); assay: ATG_PPARg_TRANS: Attagene TRANS-FACTORIAL HepG2 Assay for human Peroxisome Proliferator-activated Receptor-gamma (PPARg) (AID 2283007; active means hit-call score of the fitted dose curve at least 0.9, where 1 is the maximum)
In short: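 HepG2 cells transiently transfected with multiplexed GAL4-UAS reporter units and exogenous chimeric NR-Gal4 proteins; reporter mRNA quantified after 24 h compound exposure by RT-PCR, fluorescent labelling, HpaI digestion and capillary electrophoresis; gain-of-signal fitted versus DMSO baseline.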

[10] = biological target: human Peroxisome Proliferator-activated Receptor delta (PPARd), PPARD (gene 5467) (UniProt Q03181); assay: ATG_PPARd_TRANS: Attagene TRANS-FACTORIAL HepG2 Assay for human Peroxisome Proliferator-activated Receptor delta (PPARd) (AID 2283002; active means hit-call score of the fitted dose curve at least 0.9, where 1 is the maximum)
In short: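 Fluorescence from capillary electrophoresis of labelled RT-PCR reporter fragments gives the signal; DMSO sets baseline. Cells: HepG2 transiently carrying GAL4-UAS reporter units plus chimeric nuclear receptor-Gal4 proteins, exposed to chemicals for 24 h.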

[11] = biological target: human Retinoic Acid Receptor gamma (RARg), RARG (gene 5916) (UniProt P13631); assay: ATG_RARg_TRANS: Attagene TRANS-FACTORIAL HepG2 Assay for human Retinoic Acid Receptor gamma (RARg) (AID 2283009; active means hit-call score of the fitted dose curve at least 0.9, where 1 is the maximum)
In short: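 Transient transfection of HepG2 with multi-reporter constructs, then 24 h chemical treatment. Total RNA isolated, reverse-transcribed, PCR-amplified, fluorescently labelled and resolved by capillary electrophoresis; activity scored as mRNA induction versus DMSO.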

[12] = biological target: Nuclear receptor subfamily 1 group I member 2 (Homo sapiens) (UniProt O75469); assay: ATG_PXR_TRANS: Attagene TRANS-FACTORIAL HepG2 Assay for human Pregnane X Receptor (PXR) (AID 2283008; active means hit-call score of the fitted dose curve at least 0.9, where 1 is the maximum)
In short: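 Fluorescence intensity of FAM-labelled, HpaI-digested reporter amplicons, separated by capillary electrophoresis, quantifies induction. HepG2 cells with PXR-Gal4 trans-reporter system were exposed 24 h; DMSO defines baseline.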

[13] = biological target: human Retinoic Acid Receptor beta (RARb), RARB (gene 5915) (UniProt P10826); assay: ATG_RARb_TRANS: Attagene TRANS-FACTORIAL HepG2 Assay for human Retinoic Acid Receptor beta (AID 2283004; active means hit-call score of the fitted dose curve at least 0.9, where 1 is the maximum)
In short: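 HepG2, transient MRTU transfection, NR–Gal4 chimera, 24 h treatment; RT-PCR plus CE fluorescence detection of reporter mRNA; gain of signal vs DMSO.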

[14] = biological target: Retinoic acid receptor alpha (Homo sapiens) (UniProt P10276); assay: ATG_RARa_TRANS: Attagene TRANS-FACTORIAL HepG2 Assay for human Retinoic Acid Receptor alpha (RARa) (AID 2283005; active means hit-call score of the fitted dose curve at least 0.9, where 1 is the maximum)
In short: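 HepG2 transiently transfected with multiplex GAL4-UAS reporter units including a human RARa–GAL4 chimera; 24 h compound exposure. Reporter mRNA quantified by RT-PCR, 6-FAM labeling and capillary electrophoresis; gain of signal versus DMSO.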

Measured: AC50

Chain of human Retinoic Acid Receptor gamma (RARg), RARG (gene 5916) (P13631 whole entry, looked up): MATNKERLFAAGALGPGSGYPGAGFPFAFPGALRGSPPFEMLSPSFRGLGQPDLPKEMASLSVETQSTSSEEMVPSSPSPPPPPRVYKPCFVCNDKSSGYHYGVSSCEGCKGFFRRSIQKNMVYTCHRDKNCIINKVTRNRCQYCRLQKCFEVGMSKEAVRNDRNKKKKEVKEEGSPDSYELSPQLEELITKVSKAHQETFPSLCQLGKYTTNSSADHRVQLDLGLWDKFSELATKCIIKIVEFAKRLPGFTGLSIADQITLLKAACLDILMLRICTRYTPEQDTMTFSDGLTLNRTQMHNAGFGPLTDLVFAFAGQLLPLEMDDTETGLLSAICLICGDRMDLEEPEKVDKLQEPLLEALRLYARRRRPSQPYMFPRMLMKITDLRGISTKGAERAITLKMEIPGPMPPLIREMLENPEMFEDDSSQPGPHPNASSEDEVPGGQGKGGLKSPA
Chain of Nuclear receptor subfamily 1 group I member 2 (Homo sapiens) (O75469 whole entry, looked up, the tested form may be a part): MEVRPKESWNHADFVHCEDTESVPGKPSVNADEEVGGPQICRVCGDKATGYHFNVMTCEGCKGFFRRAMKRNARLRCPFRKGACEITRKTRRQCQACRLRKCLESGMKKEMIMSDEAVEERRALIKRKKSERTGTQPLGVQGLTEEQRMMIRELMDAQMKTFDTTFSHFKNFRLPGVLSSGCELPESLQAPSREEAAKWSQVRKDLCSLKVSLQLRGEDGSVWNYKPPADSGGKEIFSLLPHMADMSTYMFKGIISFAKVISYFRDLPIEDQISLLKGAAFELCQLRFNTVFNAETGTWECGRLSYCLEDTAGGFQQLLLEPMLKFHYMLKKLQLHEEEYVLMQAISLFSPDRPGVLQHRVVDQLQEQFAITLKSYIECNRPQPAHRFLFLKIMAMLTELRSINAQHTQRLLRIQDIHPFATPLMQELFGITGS
Chain of Cellular tumor antigen p53 (Homo sapiens) (P04637 whole entry, looked up): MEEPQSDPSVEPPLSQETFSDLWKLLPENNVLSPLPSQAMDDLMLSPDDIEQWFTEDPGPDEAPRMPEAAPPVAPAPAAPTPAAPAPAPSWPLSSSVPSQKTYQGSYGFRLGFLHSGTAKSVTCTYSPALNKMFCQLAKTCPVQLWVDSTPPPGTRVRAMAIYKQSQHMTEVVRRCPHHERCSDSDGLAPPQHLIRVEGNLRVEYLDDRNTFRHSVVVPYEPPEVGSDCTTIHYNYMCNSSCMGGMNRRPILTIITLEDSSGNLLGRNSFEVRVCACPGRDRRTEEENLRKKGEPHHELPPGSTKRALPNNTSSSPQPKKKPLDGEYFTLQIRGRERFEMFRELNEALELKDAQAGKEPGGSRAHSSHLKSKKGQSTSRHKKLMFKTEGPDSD
Chain of human Peroxisome Proliferator-activated Receptor alpha (PPARa), PPARA (gene 5465) (Q07869 whole entry, looked up, the tested form may be a part): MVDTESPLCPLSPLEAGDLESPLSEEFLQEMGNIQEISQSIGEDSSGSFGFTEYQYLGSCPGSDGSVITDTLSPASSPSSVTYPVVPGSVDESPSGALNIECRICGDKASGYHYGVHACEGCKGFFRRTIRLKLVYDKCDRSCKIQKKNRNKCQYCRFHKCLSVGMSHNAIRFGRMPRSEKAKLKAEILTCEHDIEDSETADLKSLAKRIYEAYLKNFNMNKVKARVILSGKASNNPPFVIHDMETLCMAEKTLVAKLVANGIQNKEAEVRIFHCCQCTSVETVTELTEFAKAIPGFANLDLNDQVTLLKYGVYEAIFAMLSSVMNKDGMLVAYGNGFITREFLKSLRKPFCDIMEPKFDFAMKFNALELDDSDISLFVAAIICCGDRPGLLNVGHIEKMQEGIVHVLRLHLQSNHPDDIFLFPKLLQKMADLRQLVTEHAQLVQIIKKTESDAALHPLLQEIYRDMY
Chain of Retinoic acid receptor alpha (Homo sapiens) (P10276 whole entry, looked up, the tested form may be a part): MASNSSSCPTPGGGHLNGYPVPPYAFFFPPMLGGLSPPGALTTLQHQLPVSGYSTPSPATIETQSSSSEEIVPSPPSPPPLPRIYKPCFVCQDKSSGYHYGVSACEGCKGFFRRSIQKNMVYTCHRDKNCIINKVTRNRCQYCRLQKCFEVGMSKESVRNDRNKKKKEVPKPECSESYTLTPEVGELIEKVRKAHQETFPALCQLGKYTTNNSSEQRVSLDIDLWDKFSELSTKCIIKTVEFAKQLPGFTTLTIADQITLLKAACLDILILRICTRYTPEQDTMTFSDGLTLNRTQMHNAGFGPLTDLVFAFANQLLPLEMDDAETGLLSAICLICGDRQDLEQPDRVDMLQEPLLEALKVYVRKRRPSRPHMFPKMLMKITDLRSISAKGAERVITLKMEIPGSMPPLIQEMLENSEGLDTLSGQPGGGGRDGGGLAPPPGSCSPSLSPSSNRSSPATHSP
Chain of Peroxisome proliferator-activated receptor gamma (Homo sapiens) (P37231 whole entry, looked up, the tested form may be a part): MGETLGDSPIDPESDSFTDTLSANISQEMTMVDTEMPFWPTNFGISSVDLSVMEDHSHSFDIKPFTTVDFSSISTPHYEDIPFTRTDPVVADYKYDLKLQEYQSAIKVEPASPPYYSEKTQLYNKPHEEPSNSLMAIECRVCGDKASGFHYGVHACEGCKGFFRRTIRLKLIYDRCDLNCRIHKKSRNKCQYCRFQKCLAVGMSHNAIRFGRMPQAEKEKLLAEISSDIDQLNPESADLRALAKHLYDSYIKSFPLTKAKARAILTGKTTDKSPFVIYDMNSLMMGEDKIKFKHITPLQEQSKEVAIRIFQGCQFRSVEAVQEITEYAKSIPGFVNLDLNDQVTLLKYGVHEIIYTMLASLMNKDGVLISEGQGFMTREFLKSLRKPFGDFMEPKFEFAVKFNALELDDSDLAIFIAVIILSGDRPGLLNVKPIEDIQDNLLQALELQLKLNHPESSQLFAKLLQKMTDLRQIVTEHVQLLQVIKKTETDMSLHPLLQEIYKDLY
Chain of Nuclear respiratory factor 1 (Homo sapiens) (Q16656 whole entry, looked up): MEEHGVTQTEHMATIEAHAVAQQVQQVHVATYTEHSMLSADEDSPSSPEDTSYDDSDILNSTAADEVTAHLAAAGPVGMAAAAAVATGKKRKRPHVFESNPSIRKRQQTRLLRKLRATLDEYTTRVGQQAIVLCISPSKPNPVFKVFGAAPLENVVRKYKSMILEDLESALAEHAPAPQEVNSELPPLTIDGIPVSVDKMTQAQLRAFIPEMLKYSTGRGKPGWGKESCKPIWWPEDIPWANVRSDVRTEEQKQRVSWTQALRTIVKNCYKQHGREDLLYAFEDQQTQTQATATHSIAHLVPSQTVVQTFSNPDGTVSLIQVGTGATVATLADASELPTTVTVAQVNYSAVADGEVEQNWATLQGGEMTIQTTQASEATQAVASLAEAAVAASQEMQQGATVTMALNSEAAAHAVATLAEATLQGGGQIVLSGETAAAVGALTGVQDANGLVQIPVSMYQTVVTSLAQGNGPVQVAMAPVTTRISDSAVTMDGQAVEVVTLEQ
Chain of Myc proto-oncogene protein (Homo sapiens) (P01106 whole entry, looked up, the tested form may be a part): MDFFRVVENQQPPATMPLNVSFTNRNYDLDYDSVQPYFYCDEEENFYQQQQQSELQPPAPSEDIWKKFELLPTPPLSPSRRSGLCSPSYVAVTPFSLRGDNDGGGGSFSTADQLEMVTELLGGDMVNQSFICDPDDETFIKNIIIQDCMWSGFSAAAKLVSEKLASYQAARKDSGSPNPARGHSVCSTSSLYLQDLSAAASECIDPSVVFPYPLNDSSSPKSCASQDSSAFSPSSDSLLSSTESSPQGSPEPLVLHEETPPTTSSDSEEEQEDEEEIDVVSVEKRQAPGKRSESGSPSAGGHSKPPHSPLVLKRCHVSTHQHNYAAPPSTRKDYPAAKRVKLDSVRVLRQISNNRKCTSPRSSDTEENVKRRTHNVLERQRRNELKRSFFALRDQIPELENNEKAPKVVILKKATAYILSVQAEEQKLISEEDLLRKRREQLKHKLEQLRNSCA
Chain of human Peroxisome Proliferator-activated Receptor delta (PPARd), PPARD (gene 5467) (Q03181 whole entry, looked up, the tested form may be a part): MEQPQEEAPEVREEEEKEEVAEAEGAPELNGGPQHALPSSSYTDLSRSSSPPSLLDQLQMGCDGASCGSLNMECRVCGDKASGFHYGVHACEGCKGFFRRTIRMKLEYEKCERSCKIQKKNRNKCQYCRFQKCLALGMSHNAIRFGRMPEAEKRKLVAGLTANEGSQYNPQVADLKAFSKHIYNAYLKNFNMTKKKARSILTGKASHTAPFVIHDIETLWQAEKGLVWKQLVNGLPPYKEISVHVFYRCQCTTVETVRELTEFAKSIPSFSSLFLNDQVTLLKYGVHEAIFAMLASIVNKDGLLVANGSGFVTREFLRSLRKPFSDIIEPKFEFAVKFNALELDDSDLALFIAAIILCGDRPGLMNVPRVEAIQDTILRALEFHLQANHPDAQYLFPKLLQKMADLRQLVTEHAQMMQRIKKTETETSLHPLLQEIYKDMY
Chain of human Retinoic Acid Receptor beta (RARb), RARB (gene 5915) (P10826 whole entry, looked up, the tested form may be a part): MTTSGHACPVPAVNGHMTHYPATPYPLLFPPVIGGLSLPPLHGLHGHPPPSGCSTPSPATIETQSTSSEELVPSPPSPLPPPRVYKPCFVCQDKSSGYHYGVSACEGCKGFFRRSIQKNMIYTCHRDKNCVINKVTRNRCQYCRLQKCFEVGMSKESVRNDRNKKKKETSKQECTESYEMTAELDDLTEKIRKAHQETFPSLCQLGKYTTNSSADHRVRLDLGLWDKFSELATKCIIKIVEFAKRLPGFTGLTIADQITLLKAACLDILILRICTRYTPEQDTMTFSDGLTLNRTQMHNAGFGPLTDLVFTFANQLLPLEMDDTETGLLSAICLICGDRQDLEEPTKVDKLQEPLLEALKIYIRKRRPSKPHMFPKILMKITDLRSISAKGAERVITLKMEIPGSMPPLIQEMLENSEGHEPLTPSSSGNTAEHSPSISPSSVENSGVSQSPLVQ

COC(=O)c1ccc(C=O)cc1
not listed: [10] | [11] | [12] | [13] | [14]
inactive: all other assays above

CCCCCC/C=C/CCCCCCCC(=O)O
active: [8] 37.6 µM
not listed: [12] | [13] | [14]
inactive: all other assays above

Cc1cc(=O)[nH]c(C(C)C)n1
not listed: [9] | [13] | [14]
inactive: all other assays above

Cc1ccc2c(c1)OCC(=O)CO2
not listed: [10] | [11] | [13] | [14]
inactive: all other assays above

c1ccc(C[P+](c2ccccc2)(c2ccccc2)c2ccccc2)cc1
active: [5] 55.7 µM
not listed: [10]
inactive: all other assays above

CCOC(=O)CCC(C)=O
not listed: [9] | [11] | [13] | [14]
inactive: all other assays above

O=C(Cl)c1ccc(Cl)cc1Cl
not listed: [10] | [12] | [13]
inactive: all other assays above

CC(=O)C=O
not listed: [9] | [10] | [11] | [13]
inactive: all other assays above

CCc1cccc(C)c1N(C(=O)C(=O)O)C(C)COC (stereo not given)
not listed: [10] | [11] | [13] | [14]
inactive: all other assays above
